This passage reports binding signal results from paper PMC7862700, “An all-to-all approach to the identification of sequence-specific readers for epigenetic DNA modifications on cytosine”.

Chain of ELF1 (P32519 whole entry, the tested form may be a part): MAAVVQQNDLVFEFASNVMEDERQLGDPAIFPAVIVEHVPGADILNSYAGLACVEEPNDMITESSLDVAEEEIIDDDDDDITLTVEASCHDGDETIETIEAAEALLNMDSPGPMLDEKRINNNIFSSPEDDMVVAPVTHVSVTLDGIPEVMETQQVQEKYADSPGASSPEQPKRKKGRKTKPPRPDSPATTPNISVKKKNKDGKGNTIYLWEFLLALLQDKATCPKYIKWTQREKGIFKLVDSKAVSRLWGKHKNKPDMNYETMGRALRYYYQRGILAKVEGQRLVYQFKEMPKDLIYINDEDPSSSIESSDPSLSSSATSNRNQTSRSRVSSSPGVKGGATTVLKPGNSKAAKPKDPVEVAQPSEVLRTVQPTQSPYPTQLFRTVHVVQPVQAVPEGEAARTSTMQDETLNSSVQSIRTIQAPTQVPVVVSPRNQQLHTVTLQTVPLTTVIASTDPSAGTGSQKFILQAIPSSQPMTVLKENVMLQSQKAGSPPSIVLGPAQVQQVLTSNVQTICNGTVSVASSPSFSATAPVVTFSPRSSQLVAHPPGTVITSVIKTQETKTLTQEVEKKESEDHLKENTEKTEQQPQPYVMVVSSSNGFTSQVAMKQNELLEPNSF

The assay deals with ELF1 (Homo sapiens, UniProt P32519 1-619). Nature of the assay: DAPPL (digital affinity profiling via proximity ligation, sequencing); 10 mM Tris-HCl pH 7.5, 50 mM NaCl, 1 mM DTT, 4% glycerol, room temperature, 30 min; GST-TFs on glutathione beads, 16-mer random dsDNA library, 0.1% formaldehyde crosslink after washing; high values mean tight binding. The note with it: protein: recombinant; tags: N-terminal GST; dsDNA, one strand shown. The procedure, abridged:
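The binding signal reported is, for every hexamer, its read frequency for a factor over its read frequency for the tag-only sample. Reads came from pools of yeast-expressed, GST-fused human transcription factors on glutathione beads, barcoded with DNA and mixed with that sample, which were incubated with 200 nmole of a random double-stranded 16-mer DNA library in Tris/NaCl/DTT/glycerol buffer at room temperature for 30 min. After washing, the pools were crosslinked with 0.1% formaldehyde, proximity-ligated with BsaI/T4 ligase for 1 h at 37 °C, PCR-amplified and sequenced on an Illumina NextSeq500.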
As to TTTGTG, the binding signal is 1.09 fold enrichment (6-mer frequency, TF over GST control).

Turning to AATTCA, the binding signal is 1.31 fold enrichment (6-mer frequency, TF over GST control).

On to TTGCTC, for which the binding signal is 1.28 fold enrichment (6-mer frequency, TF over GST control).

Take CTAAAC: the binding signal was 1.24 fold enrichment (6-mer frequency, TF over GST control).

Turning to TAGGCT, the binding signal was 1.21 fold enrichment (6-mer frequency, TF over GST control).

As to CCTCTG, the binding signal is 1.65 fold enrichment (6-mer frequency, TF over GST control).

TGTCTA: the binding signal is 1.15 fold enrichment (6-mer frequency, TF over GST control).

Take TTCACC: the binding signal is 1.39 fold enrichment (6-mer frequency, TF over GST control).

Regarding ATCTAC, the binding signal was 1.34 fold enrichment (6-mer frequency, TF over GST control).

In the case of CACTAT, the binding signal was 1.26 fold enrichment (6-mer frequency, TF over GST control).

With TAATCC, the binding signal is 1.15 fold enrichment (6-mer frequency, TF over GST control).

As for AAAGAT, the binding signal was 1.26 fold enrichment (6-mer frequency, TF over GST control).

With CGTCTT, the binding signal was 1.35 fold enrichment (6-mer frequency, TF over GST control).

Regarding ACTGAA, the binding signal was 1.2 fold enrichment (6-mer frequency, TF over GST control).

On to CTCCGC, for which the binding signal is 1.56 fold enrichment (6-mer frequency, TF over GST control).

Take CAACTC: the binding signal is 1.34 fold enrichment (6-mer frequency, TF over GST control).

As to TACAAT, the binding signal is 1.3 fold enrichment (6-mer frequency, TF over GST control).

For CCATCT, the binding signal is 1.38 fold enrichment (6-mer frequency, TF over GST control).

Take TCCCCG: the binding signal is 1.23 fold enrichment (6-mer frequency, TF over GST control).

Consider ACTCTA, for which the binding signal is 1.52 fold enrichment (6-mer frequency, TF over GST control).

Take CCCTCC: the binding signal is 1.49 fold enrichment (6-mer frequency, TF over GST control).

For ATATTC, the binding signal is 1.28 fold enrichment (6-mer frequency, TF over GST control).

On to CGCTTA, for which the binding signal is 1.32 fold enrichment (6-mer frequency, TF over GST control).

Turning to ACGTTA, the binding signal was 1.19 fold enrichment (6-mer frequency, TF over GST control).

For GCCTTT, the binding signal is 1.28 fold enrichment (6-mer frequency, TF over GST control).

As for TTCGAG, the binding signal is 1.25 fold enrichment (6-mer frequency, TF over GST control).

Regarding CTGAGC, the binding signal is 1.19 fold enrichment (6-mer frequency, TF over GST control).

Regarding AATTCT, the binding signal was 1.32 fold enrichment (6-mer frequency, TF over GST control).

Turning to CCTGAA, the binding signal was 1.35 fold enrichment (6-mer frequency, TF over GST control).

Take TAACTT: the binding signal is 1.46 fold enrichment (6-mer frequency, TF over GST control).

For CTCATC, the binding signal is 1.35 fold enrichment (6-mer frequency, TF over GST control).

As to TCTCAT, the binding signal was 1.36 fold enrichment (6-mer frequency, TF over GST control).

With TGATGA, the binding signal is 1.35 fold enrichment (6-mer frequency, TF over GST control).

Turning to TTAAAT, the binding signal was 1.19 fold enrichment (6-mer frequency, TF over GST control).

Regarding TTTCAA, the binding signal was 1.3 fold enrichment (6-mer frequency, TF over GST control).

On to ATATGG, for which the binding signal was 1.26 fold enrichment (6-mer frequency, TF over GST control).

For the sequence ACTTGG, the binding signal is 1.34 fold enrichment (6-mer frequency, TF over GST control).

Turning to CACATT, the binding signal is 1.21 fold enrichment (6-mer frequency, TF over GST control).

In the case of TCCTGA, the binding signal was 1.41 fold enrichment (6-mer frequency, TF over GST control).
